Source: PubChem BioAssay

Experiment: compounds altering circadian rhythm period length – cell-based, LOPAC library, luminescence reporter (AID 2774);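 note: values are relative to mean of DMSO wells on each plate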
Conditions: circadian reporter cells, at 7 µM, actives lie on both sides; call rule not given here

Period change, inactive:
CN1CCN(C2=Nc3ccccc3Oc3ccc(Cl)cc32)CC1 -0.045 h
CO[C@@]1(NC(=O)CSCC#N)C(=O)N2C(C(=O)O)=C(CSc3nnnn3C)CS[C@@H]21 -0.07 h
CN1CCC(=C2c3ccccc3C=Cc3ccccc32)CC1 0.015 h
CN(C)CC[C@@H](c1ccc(Br)cc1)c1ccccn1 -0.05 h
Nc1nnc(-c2cccc(Cl)c2Cl)c(N)n1 -0.15 h
NC(N)=Nc1nc(CSCC/C(N)=N/S(N)(=O)=O)cs1 -0.03 h
NCCS(=O)(=O)O -0.23 h
COc1cc2nc(N3CCN(C(=O)C4COc5ccccc5O4)CC3)nc(N)c2cc1OC (centres undefined) 0.11 h
Brc1c(NC2=NCCN2)ccc2nccnc12 -0.1 h
CC(C)NCC(O)COc1ccc(CCOCC2CC2)cc1 (centres undefined) 0.03 h
C[C@]12C[C@H](O)[C@H]3[C@@H](CCC4=CC(=O)CC[C@@]43C)[C@@H]1CC[C@@H]2C(=O)CO -0.34 h
Cc1scc2c1N(C(=O)CN1CCN(C)CC1)c1ccccc1NC2=O 0.165 h
COc1cc(C(=O)OCCCN2CCCN(CCCOC(=O)c3cc(OC)c(OC)c(OC)c3)CC2)cc(OC)c1OC -0.025 h
CNC[C@H](O)c1ccc(O)c(O)c1 0.025 h
CC[N+](C)(C)Cc1ccccc1Br 0.095 h
Nc1nc2c(ncn2COC(CO)CO)c(=O)[nH]1 -0.27 h
NC1CCN(c2cccc(Cl)n2)CC1 -0.02 h
C=CC(N)CCC(=O)O (centres undefined) 0.105 h
CCN(CC)CCNC(=O)c1ccc(NC(C)=O)cc1 0.01 h
COc1ccccc1OCC(O)CN1CCN(CC(=O)Nc2c(C)cccc2C)CC1 (centres undefined) 0 h
CC(C(=O)O)c1ccc(CC2CCCC2=O)cc1 (centres undefined) -0.055 h
CCOC(=O)c1ncn2c1CN(C)C(=O)c1cc(F)ccc1-2 -0.15 h
COC(=O)[C@@H]1[C@H]2C[C@H]3c4[nH]c5ccccc5c4CCN3C[C@@H]2CC[C@@H]1O 0.095 h
O=C(c1ccc(F)cc1)C1CCN(CCn2c(=O)[nH]c3ccccc3c2=O)CC1 0 h
O=c1c(-c2ccc(O)cc2)coc2cc(O)cc(O)c12 0 h
CC(=O)OC(C)C[N+](C)(C)C (centres undefined) -0.04 h
NC(=O)OCC(COC(N)=O)c1ccccc1 -0.105 h
CCOC(=O)C1=C[C@]2(CC)CCCN3CCc4c(n1c1ccccc41)[C@@H]32 0 h
Nc1ccn([C@H]2CC[C@@H](CO)O2)c(=O)n1 -0.095 h
NC(N)=NC(=O)Cc1c(Cl)cccc1Cl 0.09 h
C[C@@](Cc1ccc(O)c(O)c1)(NN)C(=O)O 0.03 h
CN1C(C)(C)CCCC1(C)C -0.07 h
O=C1N(c2ccccc2)c2ccccc2C1(Cc1ccncc1)Cc1ccncc1 0.25 h
COc1ccc(C2CNC(=O)C2)cc1OC1CCCC1 (centres undefined) -0.065 h
NC(N)=N/N=C/c1c(Cl)cccc1Cl 0.195 h
C[C@]12C=CC(=O)C=C1CC[C@H]1[C@@H]3C[C@@H](O)[C@](O)(C(=O)CO)[C@@]3(C)C[C@H](O)[C@@]12F -0.51 h
CCOC(=O)C1=C(C)NC(C)=C(C(=O)OC)C1c1cccc(Cl)c1Cl (centres undefined) -0.06 h
COC(=O)Nc1nc2ccc(C(=O)c3cccs3)cc2[nH]1 -0.58 h
Cc1ccc(C(=O)Nc2ccc(S(=O)(=O)O)c3cc(S(=O)(=O)O)cc(S(=O)(=O)O)c23)cc1NC(=O)c1cccc(NC(=O)Nc2cccc(C(=O)Nc3cc(C(=O)Nc4ccc(S(=O)(=O)O)c5cc(S(=O)(=O)O)cc(S(=O)(=O)O)c45)ccc3C)c2)c1 0.03 h
